From the supplement of paper PMC6089552 come the findings set out here.

Screen size: about 3,200 compounds; about 300 (9.4%) showed activity. What follows is part of a selection rich in actives, with near analogues and random picks from the rest. Unmarked numbers belong to inactive results.

For the test, the system named is A673/TR/shEF. In words: cell viability (LOESS-normalised, relative to median of negative controls) (log2 ratio); higher = more viable cells (less compound effect), active = hit call of the paper (over 3 MAD below the median). The settings on record: treatment time: 72 h. The essentials:
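Viability of A673/TR/shEF Ewing sarcoma cells was determined by CellTiter-Glo luminescence. The cells, at 1,500 per well in 384-well plates, were grown with or without doxycycline from 24 h before compound addition to switch on EWS-FLI1 shRNA knockdown, then exposed for three days to library compounds at two or more concentrations or to DMSO controls. Signals were LOESS-corrected plate by plate, normalised to the negative-control median and log2-transformed.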

The mark [1] stands for this setting: 0.25 µM, library screen: screen2, EWS-FLI1 expression: high (no doxycycline).
Where [2] appears, read: 0.25 µM, library screen: screen2, EWS-FLI1 expression: low (doxycycline-induced shRNA knockdown).
Setting [3] is: 2.5 µM, library screen: screen2, EWS-FLI1 expression: high (no doxycycline).
[4] abbreviates: 2.5 µM, library screen: screen2, EWS-FLI1 expression: low (doxycycline-induced shRNA knockdown).
Where [5] appears, read: 0.25 µM, library screen: screen1, EWS-FLI1 expression: high (no doxycycline).
[6] abbreviates: 0.25 µM, library screen: screen1, EWS-FLI1 expression: low (doxycycline-induced shRNA knockdown).
Where [7] appears, read: 2.5 µM, library screen: screen1, EWS-FLI1 expression: high (no doxycycline).
The mark [8] stands for this setting: 2.5 µM, library screen: screen1, EWS-FLI1 expression: low (doxycycline-induced shRNA knockdown).
The mark [9] stands for this setting: 0.103 µM, library screen: screen3, EWS-FLI1 expression: high (no doxycycline).
The mark [10] stands for this setting: 0.103 µM, library screen: screen3, EWS-FLI1 expression: low (doxycycline-induced shRNA knockdown).
[11] abbreviates: 0.308 µM, library screen: screen3, EWS-FLI1 expression: high (no doxycycline).
Setting [12] is: 0.308 µM, library screen: screen3, EWS-FLI1 expression: low (doxycycline-induced shRNA knockdown).
Setting [13] is: 0.926 µM, library screen: screen3, EWS-FLI1 expression: high (no doxycycline).
The mark [14] stands for this setting: 0.926 µM, library screen: screen3, EWS-FLI1 expression: low (doxycycline-induced shRNA knockdown).
Setting [15] is: 2.8 µM, library screen: screen3, EWS-FLI1 expression: high (no doxycycline).
Setting [16] is: 2.8 µM, library screen: screen3, EWS-FLI1 expression: low (doxycycline-induced shRNA knockdown).
Setting [17] is: 8.3 µM, library screen: screen3, EWS-FLI1 expression: high (no doxycycline).
[18] abbreviates: 8.3 µM, library screen: screen3, EWS-FLI1 expression: low (doxycycline-induced shRNA knockdown).
[19] abbreviates: 25 µM, library screen: screen3, EWS-FLI1 expression: high (no doxycycline).
Setting [20] is: 25 µM, library screen: screen3, EWS-FLI1 expression: low (doxycycline-induced shRNA knockdown).

As to `CC1(NCC(O)COc2cccc3[nH]ccc23)CCC(C(C)(C)NC(=O)CBr)CC1` (centres undefined), the “cell viability (log2)” value under setting [1] was 0.126, the “cell viability (log2)” value under setting [2] was 0.0547, the “cell viability (log2)” value under setting [3] was 0.106 and the “cell viability (log2)” value under setting [4] was 0.0182.
As for `CCOc1c(Br)cc(C=C(C#N)c2nn(-c3ccccc3)c(N)c2C#N)cc1OC`, the “cell viability (log2)” value reads like this: under setting [5], 0.0856; under setting [6], 0.124; under setting [7], 0.0719; under setting [8], 0.193.
The matching figures for `CCOC(=O)c1c[nH]c2c(C)cccc2c1=O`: 0.111, 0.0771, 0.1 and -0.0609.
The matching figures for `CC[C@H]1OC(=O)[C@H](C)[C@@H](O[C@H]2C[C@@](C)(OC)[C@@H](O)[C@H](C)O2)[C@H](C)[C@@H](O[C@@H]2O[C@H](C)C[C@H](N(C)C)[C@H]2O)[C@](C)(O)C[C@@H](C)[C@@H]2N[C@@H](COCCOC)OC([C@H]2C)[C@]1(C)O`: 0.163, 0.065, 0.143 and 0.0253.
For the compound `COc1cc(O)c2c(=O)c(-c3ccc(O)cc3)coc2c1`, the “cell viability (log2)” value was -0.0342 under setting [5], 0.0164 under setting [6], 0.131 under setting [7] and 0.0327 under setting [8].
Take `O=C1CCCCC/C=C\CCCCCCCCO1`: the “cell viability (log2)” value was -0.00728 under setting [5], 0.0186 under setting [6], 0.143 under setting [7] and 0.0924 under setting [8].
For the compound `CCCCCCCCCCCCCCCCCC(=O)NCC(COP(=O)([O-])OCC[N+](C)(C)C)OC` (centres undefined), the “cell viability (log2)” value runs as follows: under setting [1], 0.255; under setting [2], 0.0758; under setting [3], 0.173; under setting [4], 0.0504.
As to `Cc1cc(Nc2cc(CN3CCOCC3)c3nc(C)c(Cc4ccc(Cl)cc4F)n3n2)n[nH]1`, the “cell viability (log2)” value runs as follows: under setting [9], 0.0112; under setting [10], 0.0393; under setting [11], -0.00623; under setting [12], -0.00356; under setting [13], -0.0578; under setting [14], 0.0432. In addition, the “cell viability (log2)” value is -0.183 (active) under setting [15]; -0.0123 under setting [16]; -0.442 (active) under setting [17]; -0.142 (active) under setting [18]; -1.04 (active) under setting [19]; -0.863 (active) under setting [20].
For `COc1c2ccoc2c(OC)c2oc(=O)ccc12`, the “cell viability (log2)” value reads like this: under setting [5], 0.157; under setting [6], -0.0309; under setting [7], 0.197; under setting [8], 0.0899.
The corresponding values for `CC1Cc2ccccc2N1C(=S)Nc1ccc2nccnc2c1` (centres undefined) are 0.139, 0.113, 0.133 and 0.0139.
The matching figures for `CC[C@H](C)C(=O)O[C@H]1C[C@@H](C)C=C2C=C[C@H](C)[C@H](CC[C@@H]3C[C@@H](O)CC(=O)O3)[C@H]21`: 0.0174, -0.0358, 0.109 and 0.0431.
Turning to `CCC(C)(C)C(=O)O[C@H]1C[C@@H](C)C=C2C=C[C@H](C)[C@H](CC[C@@H]3C[C@@H](O)CC(=O)O3)[C@H]21`, the “cell viability (log2)” value is, setting by setting: under setting [9], 0.14; under setting [10], 0.05; under setting [5], 0.0551; under setting [6], -0.0746; under setting [11], 0.153; under setting [12], 0.105. The “cell viability (log2)” value by setting is: under setting [13], 0.0408; under setting [14], 0.0447; under setting [7], 0.0209; under setting [8], -0.321; under setting [15], 0.107; under setting [16], -0.0366. Besides, the “cell viability (log2)” value is, setting by setting: under setting [17], -0.0829; under setting [18], -0.13; under setting [19], -1.27 (active); under setting [20], -1.32 (active).
Turning to `CC[C@H](C)C(=O)O[C@H]1CCC=C2C=C[C@H](C)[C@H](CC[C@@H]3C[C@@H](O)CC(=O)O3)[C@H]21`, the “cell viability (log2)” value is 0.147 under setting [5]; 0.00215 under setting [6]; 0.167 under setting [1]; 0.108 under setting [2]; 0.0603 under setting [7]; -0.0998 under setting [8]. In addition, the “cell viability (log2)” value by setting is: under setting [3], 0.145; under setting [4], 0.0674.
Turning to `COCCn1c2c([n+](Cc3cnccn3)c1C)C(=O)c1ccccc1C2=O`, the “cell viability (log2)” value is -3.94 (active) under setting [9]; -2.36 (active) under setting [10]; -3.88 (active) under setting [11]; -4.02 (active) under setting [12]; -3.96 (active) under setting [13]; -4.06 (active) under setting [14]. The “cell viability (log2)” value under setting [15] was -4.31 (active); the “cell viability (log2)” value under setting [16] is -4.17 (active); the “cell viability (log2)” value under setting [17] was -4.31 (active); the “cell viability (log2)” value under setting [18] is -4.28 (active); the “cell viability (log2)” value under setting [19] was -4.31 (active); the “cell viability (log2)” value under setting [20] was -4.3 (active).
In the case of `CC(=O)OCC(=O)[C@@]1(O)CC[C@H]2[C@@H]3CC[C@@H]4C[C@H](O)CC[C@]4(C)[C@H]3C(=O)C[C@@]21C`, the “cell viability (log2)” value under setting [5] is 0.128, the “cell viability (log2)” value under setting [6] is 0.0697, the “cell viability (log2)” value under setting [7] was 0.109 and the “cell viability (log2)” value under setting [8] is -0.0114.
The matching figures for `COc1ccc(-c2cc(=O)c3ccccc3o2)cc1OC`: -0.0122, 0.00789, 0.068 and 0.128.
The corresponding values for `C=CC(C1=CC(=O)C(OC)=CC1=O)c1ccc(OC)cc1` (centres undefined) are 0.133, 0.135, 0.157 and 0.265.
The corresponding values for `C=C[C@@H](C1=CC(=O)C(OC)=C(OC)C1=O)c1ccccc1` are -0.165 (active), 0.026, -0.00361 and 0.0945.
